Measured values taken from PubChem BioAssay (NCATS).
Inconclusive results are not listed. Unmarked numbers belong to inactive results. Calls of active or inactive are those of the source. The call rests on the fitted dose curve; in most records, active means well fitted cell-killing curve with a large enough effect; inconclusive means small, poorly fitted or top-dose-only effect; inactive means flat fitted curve, though single readings scatter.

How the values were obtained:
[1] = Cellular viability qHTS for adrenocortical cancer (ACC) cell line SW-13 (AID 1963989); conditions: SW-13 ACC cells viability, CellTiter-Glo, 48 h; activity (max response): hits give low values; further: nearly all actives have a fitted effect of over 65% in size;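 on activity (max response): cells grown in serum-free medium with ITS supplement; on the % scale 0 is the no-effect control and ±100 the full control effect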
Summary of the method: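 Viability was read as CellTiter-Glo luminescence after 48 h compound treatment (up to 46 uM final) of SW-13 cells grown serum-free; titration curves were fit with a four-parameter logistic model to give IC50 and efficacy.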

[2] = Cellular viability qHTS for adrenocortical cancer (ACC) cell line NCI-H295R (AID 1963990); further: nearly all actives have a fitted effect of over 60% in size
Summary of the method: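 CellTiter-Glo ATP luminescence, read 48 h after compound addition, measured viability of NCI-H295R adrenocortical cells grown serum-free with ITS. Final concentrations spanned up to 46 uM. Data normalized to DMSO and doxorubicin, fitted for IC50 and maximal response.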
Potency means the concentration at half of the fitted maximal effect.

SMILES | Potency [1] | Potency [2] | activity (max response) [1] [%]
CCC(CC)C(c1ccc(Nc2nc3ccccc3s2)cc1)n1cncn1 (stereo unspecified) | 22.4 µM (active) | 17.8 µM (active) | –
CNC(=O)c1c(C)oc2cc(Oc3ncnc4cc(OC)c(OC)cc34)ccc12 | – | inactive | 9.66
COc1ccc(-c2cnc3c(-c4cccc5ncccc45)cnn3c2)cc1 | – | inactive | 5.61
CC(C)CCOC(=O)c1ccc(N(C)C)cc1 | – | inactive | 5.28
Cc1[nH]cnc1CN1CCc2c(c3ccccc3n2C)C1=O | – | inactive | 6.95
NS(=O)(=O)c1cc(C(=O)NN2C[C@H]3[C@H]4CCC(C4)[C@H]3C2)ccc1Cl | – | inactive | -7.57
CCCCNc1ccc(C(=O)OCCN(CC)CC)cc1 | – | inactive | -7.77
Cc1ccc(NS(=O)(=O)c2ccc3c(c2)C2C=CCC2C(c2ccc(C(=O)O)cc2)N3)cc1C (stereo unspecified) | – | inactive | -1.16
COCCN1CCN(Cc2ccc(-c3n[nH]c4c3C(=O)c3c(NC(=O)NN5CCOCC5)cccc3-4)cc2)CC1 | 0.316 µM (active) | 0.891 µM (active) | –
CC(=O)Oc1ccc(C(=C2CCCCC2)c2ccc(OC(C)=O)cc2)cc1 | – | inactive | -5.44
CCC(C)CNCC(=O)N1CCc2sccc2C1c1cccc(C)n1 (stereo unspecified) | – | inactive | 11.1
Oc1cccc(O)c1 | – | inactive | 6.94
CCOCOC[C@H](C[C@H](C)C(=O)NO)NC(=O)c1ccc(Oc2ccccc2)cc1 | – | inactive | -8.03
